# Screening data from PubChem.
# DRV1 agonist – GPR32 (DRV1) agonism, beta-arrestin recruitment; activation, % at 76.9 µM; actives 2.5% (n = 48,000); CHO-K1 GPR32 beta-arrestin PathHunter luminescence, 90 min; zero percent set by DMSO-only wells; AID 1346428;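 active = activation of at least 60% and not above a set upper limit, about 1 call in 100 departs from these limits; inconclusive = activation of 40% to 60%, or above that upper limit; inactive = activation under 40%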; also: 0% is about no effect
# Target sequence (O75388 whole entry, looked up): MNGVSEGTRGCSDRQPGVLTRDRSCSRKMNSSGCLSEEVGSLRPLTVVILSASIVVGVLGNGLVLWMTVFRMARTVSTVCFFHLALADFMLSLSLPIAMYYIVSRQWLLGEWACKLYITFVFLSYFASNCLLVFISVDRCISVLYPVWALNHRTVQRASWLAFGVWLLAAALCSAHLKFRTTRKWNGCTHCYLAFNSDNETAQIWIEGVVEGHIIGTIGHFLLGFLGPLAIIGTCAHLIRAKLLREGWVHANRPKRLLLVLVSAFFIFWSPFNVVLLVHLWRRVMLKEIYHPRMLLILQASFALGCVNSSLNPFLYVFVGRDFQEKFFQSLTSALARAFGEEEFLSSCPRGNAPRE
#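 CHO-K1 cells stably expressing ProLink-tagged GPR32 and Enzyme Activator-tagged beta-arrestin were seeded at 2,500 cells/well overnight, exposed to compounds for 90 min at 37 °C, then read by beta-Gal complementation chemiluminescence after 1 h detection reagent.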
# B2AR arrestin ag – agonists recruiting beta-arrestin to human beta2-adrenergic receptor | HTLA Tango cells, beta-arrestin recruitment, luciferase luminescence, 18 h | 44,000 tested, under 10 active | P07550 | AID 1347077 | Potency, µM (highest dose often 46.1 µM), usual class: activators;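 also: potency is read from the fitted curve at half-maximal effect; 0% = DMSO and full agonism = EC100 isoproterenol or metaproterenol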
#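 Receptor–beta-arrestin recruitment read by tTA-responsive luciferase: compound titrations (up to 46 µM) incubated 18 h with Tango cells, then luminescent substrate 15 min at room temperature. Concentration-response fits classified by r2, efficacy and activity.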
# GALK inhibitor – inhibits human galactokinase | AID 1347072 | Potency, µM (highest dose often 57.5 µM), for inactives: at the highest dose activity, negative = inhibition, actives largely listed as inhibitors | recombinant GALK, Kinase-Glo ATP luminescence, 1 h | 44,000 tested, under 10 active;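 also: plate controls were full GALK reaction for no effect and reaction lacking GALK for full effect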
#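 Compounds were pinned into ATP buffer, then GALK-galactose mix was added (final 5 nM enzyme, 35 uM ATP, 100 uM galactose, pH 8.0). After 1 h at room temperature, Kinase-Glo Plus was added and luminescence read.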
# HTT prom inh – inhibits huntingtin promoter activity; AID 1508623; actives 0.93% (n = 48,000); HEK293 HTT promoter firefly luciferase reporter, 24 h; Potency, µM (titrated, usually from 57.5 µM), for inactives: top-dose activity change, negative = inhibition, actives largely listed as inhibitors; also: potency is read from the fitted curve at half-maximal effect; nearly all actives have a fitted effect of over 50% in size
#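 HEK293 luciferase promoter-reporter cells (2,500/well) plated 24 h, then compounds added at up to 57.5 uM final for 24 h at 37 °C. Firefly luminescence by Dual-Glo, normalized to vehicle (0%) and zero RLU (-100%).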
# HTT-AS act – activates huntingtin-antisense promoter activity; HEK293 HTT-AS promoter firefly luciferase reporter, 24 h; response scale: percent change from vehicle, -100% = no light; Potency, µM (highest dose often 57.5 µM), for inactives: at the highest dose activity change, positive = activation, usual class: activators; actives 0.24% (n = 48,000); also: potency is read from the fitted curve at half-maximal effect; nearly all actives have a fitted effect of over 55% in size
#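 Quantitative HTS used concentration series of up to 57.5 uM final on HEK293 luciferase reporter cells, 24 h at 37 degrees C. Readout was Dual-Glo firefly luminescence.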
# PTAP-TSG101 blk – TSG101-PTAP interaction inhibition, HIV-1 budding. Q99816. Fluorescence polarization, FITC-PTAP peptide/Tsg101, 20 min. Potency, µM (series often up to 115 µM), actives largely listed as inhibitors. 44,000 tested, under 10 active; also: potency is read from the fitted curve at half-maximal effect; 0% is about no effect
#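 Steps: Tsg101 binding domain (10 uM final) in HEPES pH 7.5/NaCl/Tween 20/EDTA/TCEP; add compound; add FITC-PTAP peptide (50 nM final); incubate 20 min r.t.; read polarization.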
# An asterisk follows results filed as active; i = inactive; ? = inconclusive; nt = not tested or not shown; [ ] = another dose, or the depositor's remark. Compounds with a hit are over-represented: about 3.6% of the library has one in this group of screens. Unless noted, calls follow the shape of the dose curve; as a rule, active = well fitted curve in the direction sought with a large enough effect; inconclusive = small, poorly fitted or top-dose-only effect, or another doubt; inactive = no such curve, though single readings can be large; an effect the other way counts as inactive or inconclusive.
SMILES,DRV1 agonist,B2AR arrestin ag,GALK inhibitor,HTT prom inh,HTT-AS act,PTAP-TSG101 blk
NC(=O)c1cc(S(=O)(=O)N2CCN(c3ccc(F)cc3)CC2)cs1,24,i,1%,?,-10%,i
O=C(NCCc1ccc(Cl)cc1)c1ccc(CS(=O)(=O)Cc2ccccc2F)o1,111*,i,1%,-20%,-27%,i
CCc1nonc1NC(=O)c1oc2ccccc2c1C,66*,i,-7%,17%,?,i
CC(C)c1nn(-c2c(Cl)cccc2Cl)c2nc(Cc3ccc(OCCO)cc3)[nH]c(=O)c12,nt,nt,nt,?,-42%,nt
O=C(O)Cn1cnnn1,-16,nt,nt,3%,1%,nt
Cc1nc(-c2ccc(F)cc2)sc1CCNC(=O)c1ccccc1,62*,i,1%,-12%,-8%,i
CNC(=O)c1ccccc1Sc1ccc2c(C=Cc3ccccn3)n[nH]c2c1,nt,nt,nt,-13%,?,nt
CCOC(=O)c1ccccc1NC(=O)COC(=O)CC(C)(C)CC1=NS(=O)(=O)c2ccccc2N1,84*,i,-2%,?,-53%,i
COc1ccc(N2CCN(CC(O)COc3ccc(C)c(C)c3)CC2)cc1 (stereo not given),-23,i,0%,-22%,0%,i
CC(=O)N1CCN(c2ccc(OCc3nn(C)c(C)c3-c3cccc4c(CCCOc5cccc6ccccc56)c(C(=O)O)n(Cc5cccnc5)c34)cc2)CC1,nt,nt,nt,17%,-15%,nt
COc1cccc(-c2cc(C(=O)Nc3ccn(Cc4ccc(C)cc4)n3)no2)c1,50,i,-4%,nt,nt,i
Cc1cc(S(=O)(=O)Nc2ccc(O)c(Sc3nc4ccccc4s3)c2)ccc1Cl,101*,i,0%,-10%,-18%,i
COc1ccc(OC)c(CCNC(=O)CS(=O)(=O)Cc2nc(-c3cccc(Cl)c3)oc2C)c1,88*,i,7%,-31%,-12%,i
O=C(Nc1cccc(Br)c1)c1cccc(S(=O)(=O)N2CCCCCC2)c1,nt,nt,nt,?,-30%,nt
Cc1cccc(N2CCN(C(=O)C3CCN(S(=O)(=O)c4c(C)noc4C)CC3)CC2C)c1 (stereo not given),108*,i,3%,?,-33%,i
COc1ccc(Nc2ncnc3sc4c(c23)CCCC4)cc1,94*,i,1%,-17%,-24%,i
CCOc1ccc(CNCc2c(C(=O)O)n(Cc3ccc(C)cc3)c3cc(C)ccc23)cc1,64*,i,?,?,-42%,i
CCC(=O)N1CCc2cc(S(=O)(=O)CCC(=O)NCc3ccc(OC)cc3)ccc21,-3,i,0%,-1%,-11%,i
CNCc1ccc(-c2[nH]c3cc(F)cc4c3c2CCNC4=O)cc1,nt,nt,nt,6%,-6%,nt
Cc1ccc(C(=O)c2sc(Nc3ccc(F)cc3)c(C#N)c2N)cc1,86*,i,8%,3%,0%,i
O=C(NCC1CCCO1)c1c[nH]c2ccc(S(=O)(=O)Nc3ccc(F)cc3F)cc2c1=O (stereo not given),-1,i,1%,22%,7%,i
CC(C)Cc1ccc(C(C)C(=O)OCc2ccccn2)cc1 (stereo not given),-1,nt,nt,-10%,-10%,nt
O=C(O)C(O)Cc1ccc(O)c(O)c1 (stereo not given),nt,nt,nt,7%,-7%,nt
Cc1cc(C)n2nc(SCC(=O)Nc3ccccc3)nc2n1,5,i,4%,8%,-1%,i
COc1ccc(NS(=O)(=O)c2ccc(NC(=O)N3CCCC3)cc2)cc1,37,i,2%,?,-22%,i
SMILES,DRV1 agonist,B2AR arrestin ag,GALK inhibitor,HTT prom inh,HTT-AS act,PTAP-TSG101 blk
COc1ccc(OCC(=O)N(Cc2ccc(C)o2)C2CCS(=O)(=O)C2)cc1 (stereo not given),-23,i,0%,-10%,-3%,i
CC(C)(CC(=O)OCC(=O)Nc1ccccc1F)CC1=NS(=O)(=O)c2ccccc2N1,112*,i,-6%,?,-31%,i
O=c1[nH]c(=O)n([C@H]2C[C@@H](O)[C@@H](CO)O2)cc1I,nt,nt,nt,23%,-10%,nt
COc1ccc(N2CCN(CC(O)COc3ccc(C(C)C)c(C)c3)CC2)cc1 (stereo not given),104*,i,-10%,-20%,14%[11.5 µM],i
CCOc1ccc(NCc2cccn2-c2nnc(N3CCC(C(=O)NCc4ccc(C)cc4)CC3)s2)cc1,-25,i,-3%,14µM*,-52%,i
NC(=O)[C@@H](CCC(F)(F)F)N(Cc1ccc(-c2ncon2)cc1F)S(=O)(=O)c1ccc(Cl)cc1,nt,nt,nt,-27%,-28%,nt
CC1=C(CO)C(=O)O[C@@H]([C@@H](C)[C@H]2CC[C@H]3[C@@H]4C[C@H]5O[C@]56[C@@H](O)C=CC(=O)[C@]6(C)[C@@H]4CC[C@]23C)C1,nt,nt,nt,?,-95%,nt
COc1cccc(C(=O)Nc2nc(-c3nnn(-c4ccccc4C(F)(F)F)c3C)ns2)c1,91*,i,-2%,?,-26%,i
COc1ccccc1N1CCN(c2ncnc3c2nc2n3CCCC2)CC1,63*,i,-1%,?,-33%,i
O=C(/C=C/c1cn(CC(O)CN2CCCCCC2)c2ccccc12)c1ccc(Br)cc1 (stereo not given),88*,i,-2%,-14%,-26%,i
CC(=O)c1[nH]c(C)c(C(=O)NCc2ccc(Cl)cc2)c1C,3,i,0%,16µM*,-50%,i
CC(C)c1onc(-c2c(Cl)cccc2Cl)c1COc1ccc(C=Cc2cccc(C(=O)O)c2)c(Cl)c1,nt,nt,nt,23%,?,nt
C[C@@]1(c2cc(-c3cncnc3)c(F)cc2F)CCSC(N)=N1,nt,nt,nt,?,-29%,nt
CC(C)c1ccc(NC(=O)CCNS(=O)(=O)c2cccc3nsnc23)cc1,75*,i,-2%,-20%,-21%,i
CCOc1ccccc1NC(=O)CSc1nc2ccccc2c2nc(CCn3cncc3C)nn12,97*,i,1%,-27%,-20%,i
CC(C)(C)[C@H](NC(=O)c1ccc(N)c(Cl)c1)C(=O)N1CCC[C@@H]1C(=O)N[C@H](C#N)CC(=O)O,nt,nt,nt,0%[6.01 µM],-10%[6 µM],nt
CCCNC(=O)c1cnn2c(C)c(Cc3c(C)cc(C)cc3C)c(C)nc12,-3,i,2%,5µM*,-47%,i
C#CCN(C)CC1=Cc2ccccc2Oc2ccccc21,nt,nt,nt,-12%,-16%,nt
